The campaign covered roughly 2,100 compounds. About 260 (12%) were called active. About 58% were inconclusive and are not listed. The call rests on the fitted dose curve; in most records, active means well fitted cell-killing curve with a large enough effect; inconclusive means small, poorly fitted or top-dose-only effect, or effect the other way; inactive means flat fitted curve, though single readings scatter. Some of the results follow.
Experiment: Viability Counterscreen for Confirmatory qHTS for Inhibitors of ATXN expression; further: nearly all actives have a fitted effect of over 50% in size
Details: HEK-293 ATXN2-luc cells viability, CellTiter-Fluor, 24 h; activity change, negative = cytotoxicity: at the top concentration
Summary of the method: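 Cells with an ATXN2-luciferase reporter were dosed in a dilution series for 24 h at 37 degrees C. Viability was read first with Gly-Phe-AFC at 25 uM final (fluorescence, ex 405/em 540), then SteadyGlo luminescence. Medium-only wells defined 100% inhibition.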
In the case of `CN1Cc2c(N3CCOCC3)nc3sc(C(=O)c4ccccc4)c(N)c3c2CC1(C)C`, the “activity change, negative = cytotoxicity” value was -21% (inactive). In the case of `COc1ccc(C(=O)N/N=C/c2ccc(N(C)c3ccccc3)cc2)cc1`, the “activity change, negative = cytotoxicity” value was 8.41% (inactive). For `NNc1nc(N)c2c(n1)-c1ccccc1CC21CCCC1`, the “activity change, negative = cytotoxicity” value was -20.9% [at 57.5 µM] (inactive). In the case of `O=C1/C(=C/c2ccncc2)CCC/C1=C\c1ccncc1`, the Potency was 10 µM (active). In the case of `COc1cccc(S(=O)(=O)NCc2ccc(C(=O)Nc3cccc(Cl)c3)cc2)c1`, the Potency was 20 µM (active). For `Cc1sc2cc3c(c(C(=O)c4ccccc4)[n+]2c1C)-c1cccc2cccc-3c12`, the Potency was 12.6 µM (active). With `CCCCn1c(/C=N/Nc2nc3ccccc3[nH]2)nc2ccccc21` the “activity change, negative = cytotoxicity” value was -8.13% (inactive). With `O=C(N/N=C/c1ccc(O)cc1O)c1ccncc1` the “activity change, negative = cytotoxicity” value was -15.1% (inactive). For `O=C(N/N=C/c1ccc([N+](=O)[O-])s1)c1ccccc1Br`, the Potency was 22.4 µM (active). In the case of `Cc1[nH]c(=O)c(C(=O)/C=C/c2ccccc2)c2c1CCCC2`, the Potency was 20 µM (active). In the case of `CCC(C)Sc1cc(C(F)(F)F)c(C(=O)Nc2ccc(Cl)cc2)cn1` (centres undefined), the “activity change, negative = cytotoxicity” value was -28.6% (inactive). In the case of `CCc1ccc(-n2cc(-c3ccc(F)cc3)[n+]3c2SCCC3)cc1`, the “activity change, negative = cytotoxicity” value was -20.7% [at 57.5 µM] (inactive). In the case of `COCCCNCCCOc1ccc(Cl)cc1C(C)(C)C`, the Potency was 35.5 µM (active). For `Nc1nc(NCCCN2CCOCC2)nc(Nc2ccccc2F)c1[N+](=O)[O-]`, the “activity change, negative = cytotoxicity” value was -10.7% [at 57.5 µM] (inactive). In the case of `CCOC(=O)Oc1c(OC)cc(C(=O)O[C@@H]2C[C@@H]3CN4CCc5c([nH]c6cc(OC)ccc56)[C@H]4C[C@@H]3[C@H](C(=O)OC)[C@H]2OC)cc1OC`, the “activity change, negative = cytotoxicity” value was -26.2% [at 57.5 µM] (inactive). With `Cn1c2c(c(=O)[nH]c1=O)C(c1cccc(O)c1)C1=C(N2)c2ccccc2C1=O` (centres undefined) the Potency was 22.4 µM (active). With `Cc1ccc(-c2cc(C(=O)NCCCN3CCOCC3)no2)cc1` the “activity change, negative = cytotoxicity” value was -8.38% [at 57.5 µM] (inactive). With `CCn1c(CCC(=O)Nc2nc3c(s2)CCCC3)nc2cc(S(=O)(=O)N(C)C)ccc21` the “activity change, negative = cytotoxicity” value was -6.64% (inactive). With `N#Cc1c(Oc2ccc3ccccc3c2)sc(C(=O)c2ccccc2)c1N` the “activity change, negative = cytotoxicity” value was -25.3% [at 57.5 µM] (inactive). With `Oc1ccc(C2CNCc3sccc32)cc1O` (centres undefined) the “activity change, negative = cytotoxicity” value was -19.8% [at 57.5 µM] (inactive). In the case of `OC(c1cc(-c2cccc(Cl)c2)nc2ccccc12)C1CCCCN1` (centres undefined), the Potency was 28.2 µM (active). With `COc1ccc(C)cc1NC(=O)C(Sc1nnc(-c2ccncc2)n1-c1ccc(Cl)cc1)c1ccccc1` (centres undefined) the “activity change, negative = cytotoxicity” value was -12.9% (inactive). For `O=S(=O)([N-]c1nc2ccccc2nc1-[n+]1ccc(Cc2ccccc2)cc1)c1ccc(Br)s1`, the Potency was 7.94 µM (active). In the case of `COc1cc(OC)c(OC)cc1/C=C1\CC(C)C/C(=C\c2cc(OC)c(OC)cc2OC)C1=O` (centres undefined), the Potency was 17.8 µM (active). With `Cc1ccc(-c2nnc(N3CCC(C)CC3)c3ccccc23)cc1C` the “activity change, negative = cytotoxicity” value was -27.5% (inactive). In the case of `COC(=O)N/N=C/c1cn(CC(C)COc2ccccc2)c2ccccc12` (centres undefined), the “activity change, negative = cytotoxicity” value was -29.4% [at 57.5 µM] (inactive). In the case of `O=C(CNC(=O)c1ccccc1O)N/N=C/c1cc(Br)ccc1OC(=O)/C=C/c1ccco1`, the “activity change, negative = cytotoxicity” value was -4.41% (inactive). With `CCCOc1ccc(C(=O)NC(=S)NNC(=O)c2c(-c3ccccc3)noc2C)cc1` the “activity change, negative = cytotoxicity” value was 1.64% (inactive). In the case of `C=CCN(C(=O)CSc1nc2c(sc3ccccc32)c(=O)n1CCN(CC)CC)c1ccccc1`, the Potency was 25.1 µM (active). In the case of `Cn1nnnc1Sc1ncnc2scc(-c3ccc[nH]3)c12`, the Potency was 12.6 µM (active). For `Cc1ccc(C)n1-c1ccc(C(=O)N2CCC(C(N)=O)CC2)cc1`, the “activity change, negative = cytotoxicity” value was -2.84% (inactive). With `O=C(Nc1cccc(S(=O)(=O)C(F)F)c1)c1ccc(Cl)c(S(=O)(=O)N2CCOCC2)c1` the Potency was 28.2 µM (active). In the case of `CC1(C)Cc2ccccc2C2=NNC(=O)C2=N1`, the Potency was 28.2 µM (active). For `FC(F)(F)c1cc(-c2ccccn2)nc2cc(-c3ccccc3)nn12`, the “activity change, negative = cytotoxicity” value was -8.59% [at 57.5 µM] (inactive). With `O=[N+]([O-])c1c(Nc2ccccn2)cc(Cl)c2nonc12` the Potency was 11.2 µM (active). In the case of `CC(=O)Oc1c(Br)cc(N(C(C)=O)S(=O)(=O)c2ccccc2)c2ccccc12`, the Potency was 28.2 µM (active). For `COc1ccccc1NC(=O)Nc1nc(CC(=O)N2CCN(c3ccccc3)CC2)cs1`, the “activity change, negative = cytotoxicity” value was -22% [at 57.5 µM] (inactive). With `O=C(N/N=C/c1c(O)n(Cc2ccccc2)c(=O)c2ccccc12)c1cccnc1` the “activity change, negative = cytotoxicity” value was 9.53% [at 57.5 µM] (inactive). With `COc1ccc(C(=O)/C=C/c2cccc(OCc3ccccc3)c2)cc1CSCC(=O)O` the “activity change, negative = cytotoxicity” value was -25.6% (inactive). For `CCN1CCN(C(=S)c2ccc(-c3ccccc3)cc2)CC1`, the “activity change, negative = cytotoxicity” value was -12% [at 57.5 µM] (inactive). With `CCc1noc(C)c1C(=O)N1CCSC1=Nc1cccc(Cl)c1C` the “activity change, negative = cytotoxicity” value was -17.3% [at 57.5 µM] (inactive). With `COc1cccc(/C=N/NC(=O)CC(C)O)c1OC/C=C/c1ccccc1` (centres undefined) the “activity change, negative = cytotoxicity” value was -2.85% (inactive). For `CCOC(=O)c1ccc2ncc(C(=O)OCC)c(Nc3ccc(N4CCOCC4)cc3)c2c1`, the Potency was 3.16 µM (active). With `Cc1cc(SCC(=O)NN)c2cc(Br)ccc2n1` the “activity change, negative = cytotoxicity” value was -20.4% [at 57.5 µM] (inactive). For `CC(=O)Nc1cc(-c2ccc(C(=O)NC3CC3)cc2)cn2c(-c3cccc(C(C)=O)c3)cnc12`, the “activity change, negative = cytotoxicity” value was -20.7% [at 57.5 µM] (inactive). For `COc1ccc(/C=N/Nc2cc(N3CCCC3)nc(N3CCCC3)n2)cc1`, the Potency was 3.16 µM (active). In the case of `O=C(NC1=CC(=O)c2ccccc2C1=O)c1ccccc1`, the Potency was 14.1 µM (active). For `O=C1/C(=C\c2cc(Cl)c(O)c(Cl)c2)SC(=S)N1Cc1ccccc1`, the Potency was 15.8 µM (active). With `CCOC(=O)c1c(SCCN2CCCC2)n(-c2ccccc2)c(=S)n(-c2ccccc2)c1=O` the Potency was 2.51 µM (active). In the case of `CCOc1ccc(C(=O)Nc2ccc(Cc3ccncc3)cc2)cc1Br`, the “activity change, negative = cytotoxicity” value was -20.8% [at 57.5 µM] (inactive). In the case of `N=c1n(CCN2CCCCC2)c2ccccc2n1CC(O)c1ccc(Cl)c(Cl)c1` (centres undefined), the Potency was 25.1 µM (active). For `COc1cccc(CN2CCC2(C)C(=O)Nc2cccc3cccnc23)c1OC` (centres undefined), the “activity change, negative = cytotoxicity” value was -28.3% (inactive). For `O=C(NCc1ccco1)c1ccc(-c2cccc(Cl)c2)o1`, the “activity change, negative = cytotoxicity” value was -12.3% [at 57.5 µM] (inactive). In the case of `Cc1ccc(-c2ccc(/C=N/c3ncn[nH]3)o2)cc1Cl`, the “activity change, negative = cytotoxicity” value was -16.1% (inactive). In the case of `COc1ccc(C(=O)NC(=S)NNC(=O)c2cnccn2)cc1`, the “activity change, negative = cytotoxicity” value was -14.6% (inactive). In the case of `O=C(Cn1cnc([N+](=O)[O-])c1)Nc1cc(Oc2ccc(Cl)cc2Cl)cc([N+](=O)[O-])c1`, the Potency was 3.16 µM (active). For `C=CCNc1oc(-c2ccc(Cl)cc2)nc1C#N`, the “activity change, negative = cytotoxicity” value was -6.31% [at 57.5 µM] (inactive). In the case of `COc1ccc(OCc2cccc(C(=O)Nn3cc([N+](=O)[O-])cn3)c2)cc1`, the “activity change, negative = cytotoxicity” value was -7.7% (inactive). For `Cc1c(CC(=O)NCCCC(=O)O)c(=O)oc2cc3c(cc12)CCC(C)(C)O3`, the “activity change, negative = cytotoxicity” value was -20.8% [at 57.5 µM] (inactive).

From PubChem BioAssay AID1745850 (National Center for Advancing Translational Sciences (NCATS), 2022)
Potency means the concentration at half of the fitted maximal effect.
